In paper PMC12431657, “Discovery and mechanistic insights of dibenzoylmethane as a broad spectrum inhibitor of coronavirus” (PLOS Pathogens, 2025):
Where a name gives a salt, the structure may show the parent alone. Read-outs that look alike come from different tables or passages of the source. Among all 3,300 compounds or so, about 60 (2%) showed an effect of 50% or more. The sample holds strong results, similar compounds and a random draw of the others, so the mix is not that of the screen. Bridge positions count the residues as written; N and C are the ends. Square brackets hold non-standard residues; d marks the D form. Peptide text beside a SMILES is read from it. * marks the point of attachment. Ileψ(thiazoline)Cys = CC[C@H](C)[C@H](N)C1=N[C@H](C(=O)*)CS1; NMePhe(4-NMe2) = CN[C@@H](Cc1ccc(N(C)C)cc1)C(=O)O; Pip(4-oxo) = O=C1CCN[C@H](C(=O)O)C1; Picolinoyl(3-OH) = O=C(c1ncccc1O)*; Phg = N[C@H](C(=O)O)c1ccccc1; dOrn = NCCC[C@@H](N)C(=O)O; dAbu = CC[C@@H](N)C(=O)O

Tested on: HCoV-OC43
Parameters: species or system RD; HTS, protection from HCoV-OC43 induced cell death, luminescent cell viability (CellCounting-Lite 2.0), inhibition rate
Conditions: 24 h post infection, 1 h compound pre-incubation, 10 µM, inhibitor

SMILES	OC43 Inhibition rate (OC43 Inhibition rate, 24 h) [%]	OC43 Inhibition rate [%]
C[C@H](CCC(=O)NCC(=O)O)[C@H]1CC[C@H]2[C@@H]3CC[C@@H]4C[C@H](O)CC[C@]4(C)[C@H]3C[C@H](O)[C@]12C [Glycodeoxycholic acid (monohydrate)]	-0.8	
CCCCCCCC/C=C\CCCCCCCCCCCCCC(=O)O [Nervonic acid]		-2.1
CC(=O)N[C@H](C(=O)O)C(C)C [Acetylvaline]		-0.2
COc1ccc2c(c1OC)CN(C)c1c-2ccc2cc3c(cc12)OCO3 [Dihydrochelerythrine]		1.4
O=c1cc(-c2ccccc2)oc2c(O)c(O)ccc12 [7,8-Dihydroxyflavone]		0.2
O=c1cc(-c2ccccc2)oc2c1ccc1ccccc12 [Alpha-Naphthoflavone]		65.1
O=c1cc(-c2ccccc2)oc2ccccc12 [Flavone]		0.3
CC(C)=CCC[C@](C)(O[C@@H]1O[C@H](CO)[C@@H](O)[C@H](O)[C@H]1O)[C@H]1CC[C@]2(C)[C@@H]1[C@H](O)C[C@@H]1[C@@]3(C)CC[C@H](O)C(C)(C)[C@@H]3[C@@H](O[C@@H]3O[C@H](CO)[C@@H](O)[C@H](O)[C@H]3O[C@@H]3OC[C@@H](O)[C@H](O)[C@H]3O)C[C@]12C [Notoginsenoside R1]		0.5
N[C@@H](Cc1c[nH]cn1)C(=O)O [L-Histidine (hydrochloride hydrate)]	2.4	
CC[C@H]1NC(=O)[C@@H](NC(=O)c2ncccc2O)[C@@H](C)OC(=O)[C@H](c2ccccc2)NC(=O)[C@@H]2CC(=O)CCN2C(=O)[C@H](Cc2ccc(N(C)C)cc2)N(C)C(=O)[C@@H]2CCCN2C1=O [Pristinamycin IA] ({Picolinoyl(3-OH)}-T[dAbu]P[NMePhe(4-NMe2)][Pip(4-oxo)][Phg]; ester 1-C)		1.7
NCCCCNCCCN [Spermidine]	-0.8	
COc1cc(O)cc2oc(-c3ccc(O)c(O)c3)c(O)c(=O)c12 [Azaleatin]		7.4
O=c1c2c3c(ccc2cc2n1CCc1cc4c(cc1-2)OCO4)OCO3 [8-Oxocoptisine]		-0.2
COc1cc2c(cc1OC)-c1cc3ccc4c(c3c(=O)n1CC2)OCO4 [8-Oxoepiberberine]		10.1
COc1ccc2cc3n(c(=O)c2c1OC)CCc1cc2c(cc1-3)OCO2 [Oxyberberine]		58.7
OC[C@H]1O[C@@H](Oc2cc(/C=C/c3cc(O)cc(O)c3)ccc2O)[C@H](O)[C@@H](O)[C@@H]1O [Piceatannol 3'-O-glucoside]		2
CC(C)=CCC12Oc3cc(O)ccc3C1(O)Oc1cc(O)c([C@H]3C=C(C)C[C@@H](c4ccc(O)cc4O)[C@@H]3C(=O)c3ccc(O)cc3O)c(O)c1C2=O (stereo partly shown) [Sanggenon D]		42.1
CC(C)(O)[C@H]1CC[C@@](C)([C@H]2[C@@H](O)C[C@@]3(C)[C@@H]4C[C@H](O)[C@H]5C(C)(C)[C@@H](O)CC[C@@]56C[C@@]46CC[C@]23C)O1 [Cyclogalegenin]		8.4
CC(C)(O)[C@@H]1CC[C@](C)([C@H]2[C@@H](O)C[C@@]3(C)[C@@H]4C[C@H](O)[C@H]5C(C)(C)[C@@H](O)CC[C@@]56C[C@@]46CC[C@]23C)O1 [Cycloastragenol]		0.7
CN[C@@H](C)[C@H]1[C@H](O)C[C@@]2(C)[C@@H]3CC[C@H]4C(C)(C)[C@@H](NC)CC[C@@]45C[C@@]35CC[C@]12C [Cyclovirobuxine D]		109.3
NCC(O)c1ccccc1 (stereo not shown) [2-Amino-1-phenylethanol]		0
O=C(O)c1ccc(O)cc1 [4-Hydroxybenzoic acid]		0.1

SMILES	OC43 Inhibition rate (OC43 Inhibition rate, 24 h) [%]	OC43 Inhibition rate [%]
C[C@@H](O)CO [(R)-(-)-1,2-Propanediol]		-0.2
COc1cc(CNC(=O)CCCC/C=C/C(C)C)ccc1O[C@@H]1O[C@H](CO)[C@@H](O)[C@H](O)[C@H]1O [Capsaicin β-D-glucopyranoside]		0.3
CC1=CC(=O)[C@@H]2C[C@H]1C2(C)C [Verbenone]		-0.2
C=C1[C@@H](O)[C@]2(O)OC[C@]34[C@H]2[C@@]2(C)[C@H](O)C(=O)C=C(C)[C@@H]2C[C@H]3OC(=O)[C@H](O)[C@@]14O [Eurycomanone]		54.5
O=C(O)c1ccncc1 [Isonicotinic acid]		-0.2
O=C(O)C(CO)c1ccccc1 (stereo not shown) [Tropic acid]		0.5
CCC(C)(C)C(=O)O[C@H]1C[C@@H](C)C=C2C=C[C@H](C)[C@H](CC[C@@H](O)C[C@@H](O)CC(=O)O)[C@H]21 [Simvastatin acid (ammonium)]		5
CCCCCCCCCC(=O)N[C@@H](Cc1c[nH]c2ccccc12)C(=O)N[C@H](CC(N)=O)C(=O)N[C@@H](CC(=O)O)C(=O)N[C@@H]1C(=O)NCC(=O)N[C@@H](CCCN)C(=O)N[C@@H](CC(=O)O)C(=O)N[C@H](C)C(=O)N[C@@H](CC(=O)O)C(=O)NCC(=O)N[C@H](CO)C(=O)N[C@@H]([C@H](C)CC(=O)O)C(=O)N[C@@H](CC(=O)c2ccccc2N)C(=O)O[C@@H]1C [Daptomycin]		62.7
CC(C)[C@@H]1NC(=O)CNC(=O)[C@H](C)NC(=O)[C@H](Cc2c[nH]c3ccccc23)NC(=O)[C@H](C)NC1=O [Segetalin B] (cyclo(AGVAW))		-0.5
CC[C@H](C)[C@H](N)C1=N[C@H](C(=O)N[C@@H](CC(C)C)C(=O)N[C@H](CCC(=O)O)C(=O)N[C@H](C(=O)N[C@H]2CCCCNC(=O)[C@H](CC(N)=O)NC(=O)[C@@H](CC(=O)O)NC(=O)[C@H](Cc3cnc[nH]3)NC(=O)[C@@H](Cc3ccccc3)NC(=O)[C@H]([C@@H](C)CC)NC(=O)[C@@H](CCCN)NC2=O)[C@@H](C)CC)CS1 [Bacitracin] ({Ileψ(thiazoline)Cys}-L[dE]IK[dOrn]I[dF]H[dD]N; lactam 4-C)		-0.3
CN1C[C@@H]2C[C@H](C1)c1cccc(=O)n1C2 [N-Methylcytisine]		-2.8
C=C1CCOC1=O [Tulipalin A]		28.2
Oc1ccc2ccc3cccc4ccc1c2c34 [1-Hydroxypyrene]		16.8
CC1(C)[C@@H](O)CC[C@]2(C)[C@H]3CC=C4[C@@H]5C[C@@]6(C)C[C@H](OC6=O)[C@]5(C)CC[C@@]4(C)[C@]3(C)CC[C@@H]12 [Wilforlide A]		0.1
O=C(N[C@@H](Cc1ccccc1)C(=O)N[C@H](CO)Cc1ccccc1)c1ccccc1 [Aurantiamide]		1
COc1c(CC=C(C)C)c(O)cc2oc(=O)c(-c3ccc(O)cc3O)cc12 [Glycycoumarin]		0.9
COc1c(CC=C(C)C)c(O)cc2oc(=O)c3c4ccc(O)cc4oc3c12 [Neoglycyrol]		113.3
CC(C)=CCc1cc2c(cc1O)oc(=O)c1c3ccc(O)cc3oc21 [Psoralidin]		0
Cc1c(C)c2c(c(C)c1O)CC[C@@](C)(CCCC(C)CCCC(C)CCCC(C)C)O2 (stereo in doubt) [rel-α-Vitamin E]		5.5
CC1(C)CC[C@]2(C(=O)O[C@@H]3O[C@H](CO)[C@@H](O)[C@H](O)[C@H]3O)CC[C@]3(C)C(=CC[C@@H]4[C@@]5(C)CC[C@H](O[C@@H]6O[C@H](C(=O)O)[C@@H](O[C@@H]7O[C@@H](CO)[C@H](O)[C@H]7O)[C@H](O)[C@H]6O)C(C)(C)[C@@H]5CC[C@]43C)[C@@H]2C1 [Araloside A]		1.5
COc1cc2oc(-c3ccccc3)cc(=O)c2c(OC)c1OC [5,6,7-Trimethoxyflavone]		0.1
COC(=O)CC/C(C)=C/Cc1c(O)c2c(c(C)c1OC)COC2=O [Methyl mycophenolate]		61.8

SMILES	OC43 Inhibition rate (OC43 Inhibition rate, 24 h) [%]	OC43 Inhibition rate [%]
COc1c(C)c2c(c(O)c1C/C=C(\C)CCC(=O)O)C(=O)OC2 [Mycophenolic acid]		36.2
COc1cc(-c2c3c(c(O)c4cc5c(cc24)OCO5)COC3=O)cc(OC)c1OC [Tetradehydropodophyllotoxin]		1
O=C(O)c1cn[nH]c1 [4-Carboxypyrazole]		0.1
C=C(C(=O)O)[C@@H]1CC[C@@H](C)[C@@H]2CCC(C)=C[C@@H]21 [Artemisic acid]		4.6
Cc1ncc(C[n+]2csc(CCO)c2C)c(N)n1 [Thiamine monochloride]	2.4	
C[S@@+]([O-])CCCCN=C=S [(R)-sulforaphane]		71.2
CC1=CCCC(C)(C)[C@H]1/C=C/C(C)=C/C=C/C(C)=C/C=C/C=C(C)/C=C/C=C(C)/C=C/C1=C(C)CCCC1(C)C [α-Carotene]		19.1
O=c1ccc2nccc3c4ccccc4n1c23 [Canthin-6-one]		-0.9
O=C(/C=C/c1ccc(O)c(O)c1)O[C@H]1[C@H](O)C[C@](O)(C(=O)O)C[C@H]1OC(=O)/C=C/c1ccc(O)c(O)c1 [3,4-Dicaffeoylquinic acid]		6.5
C[N+](C)(C)[O-] [Trimethylamine N-oxide (dihydrate)]	-1.8	
CC(C)C[C@H](NC(=O)[C@@H](O)[C@H](N)Cc1ccccc1)C(=O)O [Bestatin]	1.8	
COc1cc(O)c(CC=C(C)C)c2c1C(=O)C[C@@H](c1ccc(O)cc1)O2 [(2S)-Isoxanthohumol]		48.2
COc1cc2c(cc1CC=C(C)C)C(=O)C[C@@H](c1ccc(O)cc1)O2 [Bavachinin]		20.3
CC(C)=CCc1cc2c(cc1O)O[C@H](c1ccc(O)cc1)CC2=O [Bavachin]		66.9
CC(C)=CCc1c(O)cc2c(c1O)C(=O)C[C@@H](c1ccc(O)cc1)O2 [(2S)-6-Prenylnaringenin]		54.9
CC(C)=CCc1cc([C@@H]2CC(=O)c3ccc(O)c(CC=C(C)C)c3O2)ccc1O [Glabrol]		55.6
O=C1C[C@@H](c2ccc(O)c(O)c2)Oc2c1ccc(O[C@@H]1O[C@H](CO)[C@@H](O)[C@H](O)[C@H]1O)c2O [Flavanomarein]		-5.7
COc1cc(O)c(CC=C(C)C)c2c1C(=O)CC(c1ccc(O)cc1)O2 (stereo not shown) [Isoxanthohumol]		30.2
O=C1C[C@@H](c2ccc(O)cc2)Oc2cc(O)ccc21 [Liquiritigenin]		0.2
O=C1C[C@@H](c2ccc(O)c(O)c2)Oc2cc(O)cc(O)c21 [Eriodictyol]		0.2
